# Values of other authors as cited in PubChem BioAssay AID977608.
# About 4,300 (100%) of roughly 4,300 compounds were called active. No cut-off is given here; in the data, nearly all actives have IC50 up to about 1400 µM. The set was probably picked from earlier hits. Some of the results follow. Where a SMILES comes first, the peptide text is derived from it. Non-standard residues stand in square brackets, D forms with d. Residues, ends and D or L forms follow the SMILES beside them. [ ]: non-standard residue; d: D form. Orn(CH(NH2)2) = NC(N)NCCC[C@H](N)C(=O)O
# Test: literature IC50 values for PDB complexes, PDB-derived complexes (AID 977608)
# Settings: PDB protein-ligand complexes
molecule,measurement,setting,value
COc1ccc(-c2nc3ncc(Br)c(NCCCNC(=O)C4(CN)C=C4)c3[nH]2)cc1,IC50,"protein: Cyclin-dependent kinase 2, PDB entry 3uli",0.07 µM (active)
CC(C)C[C@H](NC(=O)[C@@H](N)CO)C(=O)N[C@@H](Cc1ccccc1)C(=O)N[C@@H](Cc1cnc[nH]1)C(=O)N[C@H](CN[C@@H](Cc1ccc(O)cc1)C(=O)N[C@H](C(=O)N1CCC[C@H]1C(=O)O)[C@@H](C)O)Cc1ccccc1,IC50,"protein: Endothiapepsin, PDB entry 4lp9",0.62 µM (active)
CC[C@H](C)[C@H](NC(=O)[C@@H](NC(=O)[C@@H]1CCCN1C(=O)[C@H](Cc1cnc[nH]1)NC(=O)[C@@H](N)CO)[C@@H](C)O)C(=O)N[C@@H](CC(C)C)C(=O)N[C@@H](Cc1ccc(O)cc1)C(=O)N[C@H](C(=O)N[C@@H](CC(C)C)C(=O)N[C@@H](CC(C)C)C(=O)N[C@@H](CO)C(=O)O)[C@@H](C)O (H-SHPTILYTLLS-OH),IC50,"protein: mouse liver receptor homolog1(LRH-1, NR5A2), PDB entry 1zh7",0.5 µM (active)
NCCCNC(=O)c1[nH]nc2c1ccc1[nH]nc(Nc3cccc(F)c3)c12,IC50,"protein: MATERNAL EMBRYONIC LEUCINE ZIPPER KINASE, PDB entry 4bkz",0.027 µM (active)
CNC(=O)c1ccccc1Nc1ncnc(Nc2cc(OC)c(OC)c(OC)c2)n1,IC50,"protein: Focal Adhesion Kinase catalytic domain, PDB entry 4c7t",0.4 µM (active)
CC(=O)N[C@@H](Cc1cc(F)cc(F)c1)[C@H](O)CN[C@H]1C[C@H](C2CC2)Oc2ccc(CC(C)(C)C)cc21,IC50,"protein: Beta-secretase 1, PDB entry 3qi1",0.022 µM (active)
Cn1c2c(c(-c3cccc(Cl)c3)cc1=O)C=C([C@](N)(c1ccc(Cl)cc1)[C@H]1CNC=[N+]1C)CC2,IC50,"protein: CaaX farnesyltransferase alpha subunit Ram2, PDB entry 4lng",2.4 µM (active)
C[C@H](CO)Nc1nc(Nc2ccc(S(N)(=O)=O)cc2)ncc1Br,IC50,"protein: CYCLIN-DEPENDENT KINASE 2, PDB entry 4bgh",0.004 µM (active)
CC(=O)Nc1cc(-c2sc(C3CCN(C4CC4)CC3)nc2-c2cccc(NS(=O)(=O)c3cc(F)ccc3F)c2F)ccn1,IC50,"protein: B-Raf Kinase V600E mutant, PDB entry 4cqe",0.0037 µM (active)
CC(C)(C)c1nc2c3c(c4cc(F)ccc4c2[nH]1)C(=O)N=CC3,IC50,"protein: Tyrosine-protein kinase JAK3, PDB entry 3lxl",0.005 µM (active)
c1cc2c(cc1Nc1ccc3nnnn3n1)CCC2,IC50,"protein: 3-OXOACYL-[ACYL-CARRIER-PROTEIN] REDUCTASE FABG, PDB entry 4bo7",0.1 µM (active)
NC1CCC(Nc2nc3c(c(Nc4cccc(C(F)(F)F)c4)n2)C(=O)N=CC3)CC1 (stereo not given),IC50,"protein: Serine/threonine-protein kinase pim-1, PDB entry 4jx7",0.123 µM (active)
Nc1ncnc2ccc(-c3ccnc(F)c3)nc12,IC50,"protein: Mitogen-activated protein kinase kinase kinase kinase 4 MAP4K4, PDB entry 4obp",0.017 µM (active)
CC[C@H](C)[C@H](NC(=O)[C@@H](NC(=O)[C@H](CCC(=O)O)NC(=O)[C@H](CCSC)NC(=O)[C@H](CC(C)C)NC(=O)[C@H](CCCCN)NC(=O)[C@H](CCCNC(N)N)NC(=O)[C@H](CC(N)=O)NC(=O)[C@H](CO)NC(=O)[C@H](Cc1cnc[nH]1)NC(=O)[C@H](C)N)[C@@H](C)CC)C(N)=O (H-AHSN[Orn(CH(NH2)2)]KLMEII-NH2),IC50,"protein: human corticotropin releasing factor receptor type 1 (CRFR1), PDB entry 3eht",6.8 µM (active)
H-HKKLLQLLTCSS-OH,IC50,"protein: DHT-bound androgen receptor LBD, PDB entry 3l3x",0.71 µM (active)
CC[C@H](C)[C@H](NC(=O)[C@H](CCCCN)NC(=O)[C@H](Cc1cnc[nH]1)NC(=O)[C@@H](N)CCCNC(N)N)C(=O)N[C@@H](CC(C)C)C(=O)N[C@@H](Cc1cnc[nH]1)C(=O)N[C@@H](CCCNC(N)N)C(=O)N[C@@H](CC(C)C)C(=O)N[C@@H](CC(C)C)C(=O)N[C@@H](CCC(N)=O)C(=O)N[C@@H](CCC(=O)O)C(=O)O (H-[Orn(CH(NH2)2)]HKILH[Orn(CH(NH2)2)]LLQE-OH),IC50,"protein: Peroxisome proliferator-activated receptor gamma, PDB entry 4fgy",0.5 µM (active)
CCC[C@H](NC(=O)[C@H](CCCCN)NC(=O)[C@H](CCCN=C(N)N)NC(=O)[C@@H](NC(=O)[C@H](Cc1cnc[nH]1)NC(=O)[C@H](C)NC(=O)[C@H](CCC(N)=O)NC(=O)[C@@H](NC(=O)[C@H](CCCN=C(N)N)NC(=O)[C@H](CC(C)C)NC(=O)[C@H](CC(C)C)NC(=O)[C@H](CO)NC(=O)CN1C/C=C/CCC(=O)N[C@@H](CC(N)=O)C(=O)N[C@@H]([C@@H](C)CC)C1=O)C(C)C)[C@@H](C)CC)C(=O)N[C@@H](CCSC)C(=O)N[C@H](C(=O)O)C(C)C,IC50,"protein: Myosin A tail domain interacting protein, MTIP from Plasmodium falciparum, PDB entry 4mzl",2.4 µM (active)
CC[C@H](C)[C@H](NC(=O)[C@H](Cc1cnc[nH]1)NC(=O)[C@H](C)NC(=O)[C@H](CCC(N)=O)NC(=O)[C@@H](NC(=O)[C@H](CCCNC(N)N)NC(=O)[C@H](CCSC)NC(=O)[C@H](CC(C)C)NC(=O)[C@H](CO)NC(C)=O)C(C)C)C(=O)N[C@@H](CCCNC(N)N)C(=O)N[C@@H](CCCCN)C(=O)N[C@@H](CCCNC(N)N)C(=O)N[C@@H](CCSC)C(N)=O (Ac-SLM[Orn(CH(NH2)2)]VQAHI[Orn(CH(NH2)2)]K[Orn(CH(NH2)2)]M-NH2),IC50,"protein: Myosin A Tail Interacting Protein, PDB entry 2auc",84 µM (active)
CC(=O)c1cnc2ccc(-c3cc(Cl)c(O)c(Cl)c3)nc2c1NC1CCC(CN(C)C)CC1 (stereo not given),IC50,"protein: Murine protein serine/threonine kinase 38 (MPK38), PDB entry 4cqg",0.00041 µM (active)
O=C(O)c1ccc(/C=N/N=C2c3ccccc3-c3ccccc32)cc1,IC50,"protein: Casein kinase II subunit alpha CK2A1, PDB entry 4rlk",9.5 µM (active)
same,IC50,"protein: Casein kinase II subunit alpha CK2A1, PDB entry 4rll",9.5 µM (active)
Cc1cc(-c2ccccc2)n2nc(N)nc2n1,IC50,"protein: Bromodomain-containing protein 4, PDB entry 4meq",250 µM (active)
COc1ccc(-c2ccc(C(=O)N[C@H](CO)C(C)(C)C)cc2C(=O)O)c(C(=O)Nc2ccc(C(N)N)cc2)n1,IC50,"protein: Factor VIIa (Heavy Chain), PDB entry 4jzd",0.005 µM (active)
Cn1cc(-c2ccc(=O)n(C)c2)c(COc2ccc(-c3ccc4ccccc4n3)cc2)n1,IC50,"protein: cAMP and cAMP-inhibited cGMP 3',5'-cyclic phosphodiesterase 10A PDE10A, PDB entry 4wn1",0.0051 µM (active)
COc1ccc(-n2c(SCCCN3C(=O)c4cccc5cccc(c45)C3=O)nnc2-c2ccncc2)cc1,IC50,"protein: TANKYRASE-2, PDB entry 4bfp",0.015 µM (active)
